In the supplement of paper PMC10849652:
Targets with a hit are over-represented here; the source holds about 7,900 in all. About 0.6% of all pairs of compound and target were hits.

What was measured:
Assay in all cases: log2 fold change, soluble protein after heating vs DMSO (PISA); higher = thermal stabilisation; K562 cells, 10 uM, 30 min; active = over 0.2 and 3.5 SD of the protein, either way, in both replicates (recomputed)
[1] = compound: C#Cc1cccc(Nc2ncnc3cc(OCCOC)c(OCCOC)cc23)c1 [erlotinib]
Procedure, shortened: (§1)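 For each measurement, 10 μM compound was applied for 30 min to K562 cells at 2×10^6 cells/mL. Aliquots were heated for 3 min across 48°C-58°C, pooled, and extracted in PBS with 0.5% NP-40 at 4°C; the supernatant after 21,000xg for 90 min was soluble protein. This was quantified by TMTpro 16plex LC-MS/MS with channel sums equalised, and thermal stability was reported relative to control samples from duplicates, on a log2 fold-change scale.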

[2] = compound: C/C(=N\NC(=O)C1=CC(=CC=C1)S(=O)(=O)N2CCOCC2)/C3=C(C=CC(=C3)Cl)O
Procedure, shortened: as §1

[3] = compound: C1=CC(=C(C=C1Cl)C2=NC3=NC=CN=C3C(=N2)NC4=CC=NC=C4)F
Procedure, shortened: as §1

[4] = compound: C1=CC(=CC=C1C2=NC3=C(N2)C=C(C=C3)C(=O)N)OC4=CC=C(C=C4)Cl
Procedure, shortened: as §1

[5] = compound: C1=CC2=C(C=CC(=C2)/C=C\3/C(=O)NC(=NCC4=CC=CS4)S3)N=C1
Procedure, shortened: as §1

[6] = compound: C1=CC2=NC=CN=C2C=C1/C=C/3\C(=O)NC(=O)S3
Procedure, shortened: as §1

[7] = compound: C1=CC=C(C=C1)C2=NC(=C(N2)C3=CC=NC=C3)C4=CC(=C(C=C4)Cl)O
Procedure, shortened: as §1

[8] = compound: C1=CC=C2C(=C1)C3=NNC4=CC=CC(=C43)C2=O
Procedure, shortened: as §1

[9] = compound: C1CCN(C1)C(=O)NC2=CC=CC(=C2)NC3=NC=C(C(=N3)NCCC4=CN=CN4)Br
Procedure, shortened: as §1

[10] = compound: C1CN(CCC1(CC2=CC=C(C=C2)Cl)N)C3=NC=NC4=C3C=CN4
Procedure, shortened: as §1

Measured: log2 fold change

RNASEH2A (UniProt O75792)
inactive: [1] 0.041 | [2] 0.085 | [3] -0.062 | [4] 0.019 | [5] 0.119 | [6] -0.038 | [7] -0.026 | [8] 0.065 | [9] -0.016 | [10] -0.115

SELENOH (UniProt Q8IZQ5)
Sequence of UniProt Q8IZQ5 (Q8IZQ5 whole entry, looked up): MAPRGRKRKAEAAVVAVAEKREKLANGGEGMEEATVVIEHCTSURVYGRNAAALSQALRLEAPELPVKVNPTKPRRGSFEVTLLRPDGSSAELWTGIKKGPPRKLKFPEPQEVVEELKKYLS
inactive: [1] 0.032 | [2] 0.013 | [3] -0.013 | [4] -0.003 | [6] -0.002 | [7] 0.034 | [8] 0.003 | [9] -0.052 | [10] 0.032
active: [5] -0.297

RPS12 (UniProt P25398)
inactive: [1] -0.115 | [2] -0.082 | [3] -0.072 | [4] -0.001 | [5] -0.021 | [6] -0.002 | [7] 0.008 | [8] -0.02 | [9] 0.027 | [10] -0.05

SLC19A1 (UniProt P41440)
inactive: [1] -0.023 | [2] 0.029 | [3] 0.159 | [4] 0.022 | [5] -0.006 | [6] 0.103 | [7] 0.118 | [8] -0.008 | [9] -0.009 | [10] 0.08

RECQL (UniProt P46063)
inactive: [1] -0.019 | [2] 0.072 | [3] 0.066 | [4] -0.005 | [5] 0.046 | [6] 0.004 | [7] -0.004 | [8] -0.003 | [9] -0.062 | [10] 0.01

RSF1 (UniProt Q96T23)
inactive: [1] 0.034 | [2] 0.152 | [3] 0.031 | [4] 0.126 | [5] 0.039 | [6] 0.012 | [7] 0.089 | [8] -0.057 | [9] 0.01 | [10] 0.006

RBM17 (UniProt Q96I25)
Sequence of UniProt Q96I25 (Q96I25 whole entry, looked up): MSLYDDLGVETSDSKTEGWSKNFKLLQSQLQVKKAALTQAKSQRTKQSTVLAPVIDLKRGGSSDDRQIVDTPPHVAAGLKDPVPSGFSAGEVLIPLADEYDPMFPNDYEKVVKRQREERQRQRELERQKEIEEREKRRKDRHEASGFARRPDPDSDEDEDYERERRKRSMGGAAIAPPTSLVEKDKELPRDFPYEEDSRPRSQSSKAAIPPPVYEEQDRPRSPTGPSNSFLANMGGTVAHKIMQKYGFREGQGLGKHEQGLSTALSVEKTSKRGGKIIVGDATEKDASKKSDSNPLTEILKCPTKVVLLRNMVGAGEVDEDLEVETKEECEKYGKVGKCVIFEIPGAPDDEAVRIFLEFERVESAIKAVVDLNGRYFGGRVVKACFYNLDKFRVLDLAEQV
inactive: [1] 0.039 | [2] 0.044 | [3] 0.015 | [4] -0.023 | [5] -0.085 | [6] -0.029 | [7] 0.1 | [8] 0.011 | [9] -0.08 | [10] -0.16

SCAF8 isoform 2 (UniProt Q9UPN6)
inactive: [1] 0.203 | [2] 0.051 | [3] 0.048 | [4] 0.034 | [5] 0.124 | [6] -0.028 | [7] 0.298 | [8] 0.069 | [9] -0.031 | [10] -0.036

RRS1 (UniProt Q15050)
inactive: [1] -0.099 | [2] -0.205 | [3] -0.536 | [4] -0.003 | [5] -0.095 | [6] 0.004 | [7] -0.18 | [8] -0.018 | [9] 0.162 | [10] -0.219

REEP4 (UniProt Q9H6H4)
inactive: [1] -0.024 | [2] 0.027 | [3] -0.049 | [4] 0.026 | [5] -0.018 | [6] 0.005 | [7] 0.063 | [8] -0.04 | [9] 0.047 | [10] -0.081

SH3GLB2 (UniProt Q9NR46)
Sequence of UniProt Q9NR46 (Q9NR46 whole entry, looked up): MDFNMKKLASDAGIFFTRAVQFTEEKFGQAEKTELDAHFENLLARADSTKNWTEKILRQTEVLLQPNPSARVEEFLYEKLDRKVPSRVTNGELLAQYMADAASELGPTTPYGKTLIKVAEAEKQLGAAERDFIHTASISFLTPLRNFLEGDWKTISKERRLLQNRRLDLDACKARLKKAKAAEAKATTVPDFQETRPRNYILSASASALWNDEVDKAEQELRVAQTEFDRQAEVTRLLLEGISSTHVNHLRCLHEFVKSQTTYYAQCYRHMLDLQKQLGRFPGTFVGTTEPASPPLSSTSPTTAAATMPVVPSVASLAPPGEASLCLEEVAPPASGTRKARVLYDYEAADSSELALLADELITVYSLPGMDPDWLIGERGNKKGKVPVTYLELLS
inactive: [1] 0.048 | [2] 0.081 | [3] -0.044 | [4] -0.021 | [5] 0 | [6] 0.01 | [7] -0.033 | [8] -0.021 | [9] -0.022 | [10] -0.013

RDH13 (UniProt Q8NBN7)
inactive: [1] 0.019 | [2] -0.004 | [3] 0.082 | [4] 0.01 | [5] 0.127 | [6] -0.024 | [7] 0.005 | [8] 0.007 | [9] 0.05 | [10] 0.007

RAB33B (UniProt Q9H082)
inactive: [1] 0.059 | [2] 0.031 | [3] 0.028 | [4] -0.029 | [5] -0.08 | [6] -0.012 | [7] -0.079 | [8] 0.025 | [9] -0.016 | [10] 0.118

RPS21 (UniProt P63220)
inactive: [1] -0.045 | [2] -0.062 | [3] -0.071 | [4] 0.017 | [5] -0.056 | [6] 0.079 | [7] -0.066 | [8] -0.027 | [9] 0.033 | [10] 0.017

SEC23IP (UniProt Q9Y6Y8)
Sequence of UniProt Q9Y6Y8 (Q9Y6Y8 whole entry, looked up): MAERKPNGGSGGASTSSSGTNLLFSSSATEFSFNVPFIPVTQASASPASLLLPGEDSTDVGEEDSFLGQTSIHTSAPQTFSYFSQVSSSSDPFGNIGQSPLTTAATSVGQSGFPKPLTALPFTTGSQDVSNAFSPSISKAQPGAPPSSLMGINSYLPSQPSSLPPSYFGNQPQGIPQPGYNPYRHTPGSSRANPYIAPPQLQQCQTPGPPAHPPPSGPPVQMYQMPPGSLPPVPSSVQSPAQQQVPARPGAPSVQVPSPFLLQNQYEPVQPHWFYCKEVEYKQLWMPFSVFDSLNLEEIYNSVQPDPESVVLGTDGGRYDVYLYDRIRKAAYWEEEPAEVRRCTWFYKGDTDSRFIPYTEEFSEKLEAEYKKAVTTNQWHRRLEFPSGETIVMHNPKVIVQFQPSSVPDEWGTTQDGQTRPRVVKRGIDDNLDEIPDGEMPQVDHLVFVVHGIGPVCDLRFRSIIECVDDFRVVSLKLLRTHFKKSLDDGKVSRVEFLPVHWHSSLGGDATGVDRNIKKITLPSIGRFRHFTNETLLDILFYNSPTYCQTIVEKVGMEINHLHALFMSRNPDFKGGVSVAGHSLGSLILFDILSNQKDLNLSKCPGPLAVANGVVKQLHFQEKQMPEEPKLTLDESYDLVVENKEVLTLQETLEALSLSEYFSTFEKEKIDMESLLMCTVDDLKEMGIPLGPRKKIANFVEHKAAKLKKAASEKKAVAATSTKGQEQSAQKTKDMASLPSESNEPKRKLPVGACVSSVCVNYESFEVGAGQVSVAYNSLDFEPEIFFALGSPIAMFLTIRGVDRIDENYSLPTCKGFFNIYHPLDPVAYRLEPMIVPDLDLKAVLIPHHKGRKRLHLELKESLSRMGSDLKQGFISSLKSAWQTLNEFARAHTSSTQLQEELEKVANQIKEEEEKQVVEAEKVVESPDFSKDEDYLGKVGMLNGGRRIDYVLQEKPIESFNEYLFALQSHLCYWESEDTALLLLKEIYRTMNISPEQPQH
inactive: [1] 0.03 | [2] 0.022 | [3] -0.013 | [4] -0.037 | [5] 0.028 | [6] 0.229 | [7] -0.023 | [8] -0.027 | [9] -0.008 | [10] -0.061

RRP9 (UniProt O43818)
Sequence of UniProt O43818 (O43818 whole entry, looked up): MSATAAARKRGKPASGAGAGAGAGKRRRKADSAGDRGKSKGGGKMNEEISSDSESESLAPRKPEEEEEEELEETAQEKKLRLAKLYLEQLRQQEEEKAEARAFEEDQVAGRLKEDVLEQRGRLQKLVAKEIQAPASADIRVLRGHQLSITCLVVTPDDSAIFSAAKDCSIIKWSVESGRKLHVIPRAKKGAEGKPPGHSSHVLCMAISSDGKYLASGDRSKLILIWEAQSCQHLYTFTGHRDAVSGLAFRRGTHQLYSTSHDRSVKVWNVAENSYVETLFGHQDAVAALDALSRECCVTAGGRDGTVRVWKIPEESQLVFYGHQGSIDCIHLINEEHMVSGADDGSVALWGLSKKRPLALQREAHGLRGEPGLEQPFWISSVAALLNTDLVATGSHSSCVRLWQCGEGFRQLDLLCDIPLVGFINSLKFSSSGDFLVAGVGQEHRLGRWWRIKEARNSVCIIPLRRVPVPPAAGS
inactive: [1] 0.018 | [2] -0.04 | [3] -0.099 | [4] -0.004 | [5] -0.042 | [6] 0.03 | [7] -0.114 | [8] -0.085 | [9] -0.081 | [10] -0.016

RPS25 (UniProt P62851)
inactive: [1] -0.083 | [2] -0.071 | [3] -0.276 | [4] 0.077 | [5] -0.075 | [6] -0.091 | [7] -0.067 | [8] 0.033 | [9] 0.061 | [10] -0.141

SDCBP (UniProt O00560)
Sequence of UniProt O00560 (O00560 whole entry, looked up): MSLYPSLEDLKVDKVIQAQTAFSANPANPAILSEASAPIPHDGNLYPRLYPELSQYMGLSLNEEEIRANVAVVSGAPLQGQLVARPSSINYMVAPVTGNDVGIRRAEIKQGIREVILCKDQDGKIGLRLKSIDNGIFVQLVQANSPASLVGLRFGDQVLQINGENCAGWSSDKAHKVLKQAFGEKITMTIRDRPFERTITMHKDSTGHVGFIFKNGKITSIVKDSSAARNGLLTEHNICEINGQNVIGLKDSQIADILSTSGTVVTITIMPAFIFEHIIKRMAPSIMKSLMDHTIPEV
inactive: [1] -0.048 | [2] -0.1 | [3] -0.058 | [4] 0.047 | [5] -0.036 | [6] -0.008 | [7] 0.034 | [8] 0.002 | [9] -0.021 | [10] -0.045

RDH10 (UniProt Q8IZV5)
inactive: [1] 0.122 | [2] 0.065 | [3] 0.024 | [4] 0.003 | [5] 0.204 | [6] -0.035 | [7] 0.077 | [8] 0.039 | [9] -0.008 | [10] 0.235

RPS5 (UniProt P46782)
inactive: [1] -0.149 | [2] -0.087 | [3] -0.193 | [4] 0.038 | [5] -0.047 | [6] -0.045 | [7] -0.003 | [8] 0.008 | [9] 0.022 | [10] -0.125

RARS (UniProt P54136)
Sequence of UniProt P54136 (P54136 whole entry, looked up): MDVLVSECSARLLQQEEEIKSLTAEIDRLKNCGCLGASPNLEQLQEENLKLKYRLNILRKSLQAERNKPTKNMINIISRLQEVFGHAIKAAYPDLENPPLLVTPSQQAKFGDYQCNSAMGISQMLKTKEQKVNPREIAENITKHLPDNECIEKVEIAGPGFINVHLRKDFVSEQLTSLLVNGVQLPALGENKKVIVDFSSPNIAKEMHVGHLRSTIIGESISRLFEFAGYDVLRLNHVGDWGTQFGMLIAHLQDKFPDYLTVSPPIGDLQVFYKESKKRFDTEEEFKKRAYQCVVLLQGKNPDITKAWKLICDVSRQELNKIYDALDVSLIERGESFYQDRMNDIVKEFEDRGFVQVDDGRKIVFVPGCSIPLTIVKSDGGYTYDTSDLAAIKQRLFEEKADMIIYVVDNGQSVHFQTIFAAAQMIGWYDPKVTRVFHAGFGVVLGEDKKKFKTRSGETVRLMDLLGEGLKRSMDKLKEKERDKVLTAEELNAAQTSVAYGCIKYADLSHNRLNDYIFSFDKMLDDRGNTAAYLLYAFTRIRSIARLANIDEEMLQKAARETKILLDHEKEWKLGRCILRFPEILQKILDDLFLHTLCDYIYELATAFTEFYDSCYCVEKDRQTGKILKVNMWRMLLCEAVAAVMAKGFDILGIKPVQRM
inactive: [1] 0.023 | [2] 0.011 | [3] -0.169 | [4] -0.007 | [5] 0.019 | [6] 0 | [7] -0.046 | [8] -0.005 | [9] 0.07 | [10] -0.155

RPTOR (UniProt Q8N122)
inactive: [1] -0.034 | [2] 0.075 | [3] 0.036 | [4] -0.037 | [5] 0.039 | [6] 0.003 | [7] -0.038 | [8] -0.031 | [9] -0.042 | [10] -0.027

RNPEP (UniProt Q9H4A4)
inactive: [1] 0.053 | [2] 0.053 | [3] 0.053 | [4] 0.007 | [5] 0.009 | [6] 0.019 | [7] 0.036 | [8] -0.008 | [9] -0.004 | [10] -0.016

RSRC2 (UniProt Q7L4I2)
Sequence of UniProt Q7L4I2 (Q7L4I2 whole entry, looked up): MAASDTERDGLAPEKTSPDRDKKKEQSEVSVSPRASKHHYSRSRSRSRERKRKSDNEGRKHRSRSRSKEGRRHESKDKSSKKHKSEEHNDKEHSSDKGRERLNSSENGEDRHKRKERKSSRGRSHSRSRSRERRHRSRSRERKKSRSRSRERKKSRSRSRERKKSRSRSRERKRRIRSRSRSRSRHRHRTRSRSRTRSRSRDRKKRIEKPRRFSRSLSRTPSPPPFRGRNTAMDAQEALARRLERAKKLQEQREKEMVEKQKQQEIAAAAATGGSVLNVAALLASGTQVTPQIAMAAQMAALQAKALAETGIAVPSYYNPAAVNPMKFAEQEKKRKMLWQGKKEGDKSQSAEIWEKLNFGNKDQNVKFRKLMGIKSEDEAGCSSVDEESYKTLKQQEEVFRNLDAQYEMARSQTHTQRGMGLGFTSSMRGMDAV
inactive: [1] 0.023 | [2] -0.01 | [3] -0.009 | [4] -0.012 | [5] -0.05 | [6] 0.018 | [7] 0.019 | [8] -0.032 | [9] 0 | [10] 0.012

RAP1GDS1 isoform 5 (UniProt P52306)
Sequence of UniProt P52306 (P52306 whole entry, looked up): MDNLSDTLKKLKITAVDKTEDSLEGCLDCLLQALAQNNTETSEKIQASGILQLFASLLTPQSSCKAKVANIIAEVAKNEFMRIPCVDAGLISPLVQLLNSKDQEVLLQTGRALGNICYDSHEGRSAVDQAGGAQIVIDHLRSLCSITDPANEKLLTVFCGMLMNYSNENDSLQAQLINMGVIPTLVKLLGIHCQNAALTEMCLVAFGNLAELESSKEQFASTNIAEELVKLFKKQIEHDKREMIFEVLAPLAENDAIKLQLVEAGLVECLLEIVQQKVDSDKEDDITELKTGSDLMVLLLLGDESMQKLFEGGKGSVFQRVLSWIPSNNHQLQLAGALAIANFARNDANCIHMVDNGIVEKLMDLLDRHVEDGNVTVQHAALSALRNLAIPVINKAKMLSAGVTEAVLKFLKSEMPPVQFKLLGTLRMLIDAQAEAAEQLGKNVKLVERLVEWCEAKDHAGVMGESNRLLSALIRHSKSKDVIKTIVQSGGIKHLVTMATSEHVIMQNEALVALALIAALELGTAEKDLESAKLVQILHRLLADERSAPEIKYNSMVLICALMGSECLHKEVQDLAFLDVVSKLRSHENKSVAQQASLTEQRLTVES
inactive: [1] 0.019 | [2] -0.012 | [3] -0.021 | [4] -0.013 | [5] 0.027 | [6] 0.106 | [7] -0.016 | [8] -0.038 | [9] -0.023 | [10] -0.077

RPP25L (UniProt Q8N5L8)
Sequence of UniProt Q8N5L8 (Q8N5L8 whole entry, looked up): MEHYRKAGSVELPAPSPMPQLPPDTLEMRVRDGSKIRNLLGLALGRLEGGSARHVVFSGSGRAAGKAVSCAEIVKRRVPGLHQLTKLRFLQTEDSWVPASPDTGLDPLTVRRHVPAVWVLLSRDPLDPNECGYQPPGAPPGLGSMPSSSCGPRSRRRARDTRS
inactive: [2] -0.004 | [3] -0.029 | [4] 0.031 | [5] -0.001 | [6] 0.041 | [7] 0.014 | [8] -0.065 | [9] 0.01 | [10] 0.01
active: [1] 0.274

SLC12A9 (UniProt Q9BXP2)
inactive: [1] 0.023 | [2] 0.03 | [3] 0.039 | [4] -0.013 | [5] -0.04 | [6] 0.021 | [7] 0.016 | [8] -0.015 | [9] -0.019 | [10] -0.012

RBM48 isoform 2 (UniProt Q5RL73)
Sequence of UniProt Q5RL73 (Q5RL73 whole entry, looked up): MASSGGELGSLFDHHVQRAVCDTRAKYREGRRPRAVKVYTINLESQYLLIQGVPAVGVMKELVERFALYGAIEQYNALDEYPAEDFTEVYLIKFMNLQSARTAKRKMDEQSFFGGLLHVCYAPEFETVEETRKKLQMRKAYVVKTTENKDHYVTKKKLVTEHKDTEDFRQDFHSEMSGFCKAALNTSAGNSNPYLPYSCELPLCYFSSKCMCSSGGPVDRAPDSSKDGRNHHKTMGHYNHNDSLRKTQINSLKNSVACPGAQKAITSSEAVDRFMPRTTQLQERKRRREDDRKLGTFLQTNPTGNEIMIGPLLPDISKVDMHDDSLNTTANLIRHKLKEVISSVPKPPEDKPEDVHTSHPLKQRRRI
inactive: [1] -0.048 | [2] 0.017 | [3] -0.065 | [4] -0.026 | [5] 0.053 | [6] 0.055 | [7] -0.144 | [8] 0.042 | [9] 0.118 | [10] -0.115

SCAMP2 (UniProt O15127)
inactive: [1] 0.014 | [2] 0.141 | [3] 0.081 | [4] 0.011 | [5] -0.154 | [6] 0.063 | [7] 0.055 | [8] 0.057 | [9] -0.116 | [10] 0.087
